Sampled rows, rich in hits. Any-hit rate of the full collection: about 5.2%.
PfM18AAP inh: PfM18AAP enzyme inhibition; recombinant PfM18AAP, H-Glu-NHMec fluorogenic cleavage; inhibition, % at 7.35 µM; 290,000 compounds, 1.2% hits; AID 1822;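 active = inhibition above the campaign mean inhibition over all tested compounds plus 3 SD, cut at about 28% in these data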;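 also: 0% = plate median of test compound wells and 100% = 2 mM ZnCl2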
NRP1-CendR mod: NRP-1/CendR interaction modulation; O14786; FAM-RPARPAR peptide binding to NRP-1, fluorescence polarization; inhibition, % at 25 µM; 360,000 compounds, 0.85% hits;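 active = inhibition or corrected inhibition above about 18%, plus a signal ratio from 0.5 to 1.5, limit read from the data, passing the limit was not always enough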
CR mimetic SO: yeast age-related superoxide inhibition as caloric restriction mimetic | 330,000 compounds, 0.18% hits | AID 2690 | superoxide response (% of plate mean), % at 10 µM | S. cerevisiae aged cells, superoxide DHE fluorescence; stronger effect = lower value;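 active = superoxide response under a set limit, about three screen SD below normal, cut at about 65% in these data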;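 also: yeast aged for seven days with compound at 30 °C before DHE staining; 100% = average MFI of all compound-treated wells on the plate with controls excluded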
A3A deaminase: blocks human APOBEC3A ssDNA deamination | P31941 | recombinant A3A, FAM/TAMRA ssDNA deamination fluorescence | inhibition, % at 20 µM | 330,000 compounds, 0.41% hits;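 active = at least 40% inhibition at 20 µM here, with at most 30% in a related deaminase screen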;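 also: plate controls were A3A with DMSO for no effect and wells lacking A3A enzyme for full effect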
ALR inh: blocks human ALR sulfhydryl oxidase activity | P55789 | purified ALR, DTT oxidation, H2O2 HRP-luminol luminescence | inhibition, % (concentration not given with the values) | 290,000 compounds, 3.8% hits;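 active = mean replicate inhibition above about 79%, with every replicate also reaching it, limit read from the data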
APOBEC3G inh: inhibitors of human APOBEC3G DNA deaminase. inhibition, % at 20 µM. 330,000 compounds, 0.28% hits. Q9HC16. recombinant A3G, ssDNA deamination FAM/TAMRA fluorescence;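 active = inhibition of at least 40% at 20 µM, with no more than 30% in the related APOBEC3A deaminase screen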;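 also: plate controls were DMSO wells with A3G for no effect and wells lacking A3G enzyme for full effect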
Target sequence (Q9HC16 whole entry, looked up): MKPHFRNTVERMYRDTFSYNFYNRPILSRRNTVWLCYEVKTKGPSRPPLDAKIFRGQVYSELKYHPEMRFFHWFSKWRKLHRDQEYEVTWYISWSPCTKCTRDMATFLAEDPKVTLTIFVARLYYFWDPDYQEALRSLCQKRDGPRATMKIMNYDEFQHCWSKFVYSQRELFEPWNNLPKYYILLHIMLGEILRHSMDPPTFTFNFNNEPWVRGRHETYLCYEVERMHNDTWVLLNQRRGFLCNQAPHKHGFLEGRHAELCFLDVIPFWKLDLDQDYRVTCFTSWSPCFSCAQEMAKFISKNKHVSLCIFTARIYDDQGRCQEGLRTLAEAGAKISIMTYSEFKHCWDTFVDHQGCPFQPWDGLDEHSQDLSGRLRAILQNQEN
Starred values were filed as active, the others as inactive; · = no result given.

SMILES	PfM18AAP inh	NRP1-CendR mod	CR mimetic SO	A3A deaminase	ALR inh	APOBEC3G inh
CCC(C)Nc1nc2c(c(=O)n(C)c(=O)n2C)n1Cc1ccc(F)cc1 (stereo not drawn)	-3	2	97	-6	90*	-7
COc1ccc(-c2nc(CS(=O)CC(=O)NCc3ccc(Cl)cc3)c(C)o2)cc1 (stereo not drawn)	9	2	104	4	99*	2
Cc1onc(-c2ccccc2)c1C(=O)NC(=S)NNC(=O)c1ccccc1O	9	3	85	-4	30	-12
COc1ccc(/C(C)=N/N2CCCCC2)c(O)c1	-4	3	82	3	-9	0
Nc1c(Nc2ccccc2)c2ccccc2oc1=O	2	8	105	-3	98*	1
CCC(=O)Nc1cccc(C(=O)/C=C/c2cc(Br)ccc2OC)c1	-15	-27	89	-2	30	-5
O=C(c1ccc2ccccc2n1)N1CCN(c2ccccc2O)CC1	19	-5	101	0	98*	0
Cc1ccc(S(=O)(=O)N2c3ccc(S(N)(=O)=O)cc3CC2C)cc1 (stereo not drawn)	-2	22*	105	0	-3	-1
CCc1ccc(NC(=O)N(CCCN2CCOCC2)Cc2cccs2)cc1	-8	3	97	-8	-6	-6
CC(O)CN1CCN(C(=O)CN2C(=O)NC(c3ccccc3)(c3ccccc3)C2=O)CC1 (stereo not drawn)	0	-3	97	-4	-17	-5
Cc1ccc(CNC(=O)c2ccc(CS(=O)Cc3ccccc3Cl)o2)cc1 (stereo not drawn)	-7	0	95	1	99*	0
COc1ccc(NC(=O)CSCC(=O)Nc2ccccc2N2CCCC2)cc1	·	16	99	2	99*	-1
COc1ccc2c(c1OC)C(=O)OC2Nc1nc(-c2ccc(-c3ccccc3)cc2)cs1 (stereo not drawn)	0	-41	93	3	96*	-3
O=C(/C=C/c1ccco1)NCCCN1CCOCC1	0	-4	82	1	-1	2
COc1ccc2c(c1)c(C(=O)CNc1nc(C)cs1)c(C)n2C	-1	-8	91	18	98*	5
CC1(OC(=O)C2CCCC2)C(=O)C=C2C=C(c3ccsc3)N(C3CC3)C=C2C1=O (stereo not drawn)	·	-18	96	-4	·	-11
Cc1ccccc1/C=N/n1c(-c2cc(-c3ccccc3)n[nH]2)n[nH]c1=S	7	-14	78	-7	-8	10
CCn1c(SCc2ccc(Cl)c(Cl)c2)nnc1C(C)NC(=O)c1ccc(OC)cc1 (stereo not drawn)	2	9	103	-1	0	-4
O=[N+]([O-])c1cccc(C=NNc2ccc3ccccc3n2)c1O	·	-10	·	·	·	·
Cc1ccc(NC(=O)c2ccc3c(c2)S(=O)(=O)c2ccccc2C3=O)cc1S(=O)(=O)N1CCOCC1	-4	29*	103	4	-3	-2
N#C/C(=C\c1c[nH]c2ccccc12)C(=O)NC1CC1	-12	-7	92	-5	-11	-1
Cc1cc(=O)[nH]c(SCC(=O)Nc2ccc(Br)cc2)c1C#N	1	-1	101	0	99*	-4
O=C(c1ccccc1)N1CCN(CC2CC=CCC2)CC1 (stereo not drawn)	32*	-15	114	-3	-1	-3
O=C(NC(=S)N1CCN(c2ccc([N+](=O)[O-])cc2)CC1)c1ccco1	-2	-14	99	-1	-5	-4
CCOc1ccc(-c2nnn(CC(=O)N3CCCC3)n2)cc1OCC	-1	-1	96	3	0	-5
Cc1cc(OC2CCCCC2)nc(-c2ccccc2O)n1	4	0	95	-1	99*	-7
CC(O)/C=C/C1OC(=O)CC1Nc1ccc(C=O)cc1 (stereo not drawn)	6	6	78	-1	-27	-4
O=C(CSc1nnc(-c2ccc(O)cc2)n1-c1ccccc1)CC(=O)Nc1ccccc1	33*	5	96	-6	-8	-12
CN(C)S(=O)(=O)c1ccc(Cl)c(C(=O)OCC(=O)NNC(=O)c2cccs2)c1	·	-4	100	-4	·	-9
COCCn1c(SCC(=O)NCC2CCCO2)nc2c([nH]c3ccccc32)c1=O (stereo not drawn)	5	20	97	-3	0	-4
